# In PubChem BioAssay (EPA / NIEHS):
# Inconclusive results are not listed. Some structures have more than one record in an assay (separate samples or runs), and their calls can disagree. Activity calls are given as the source filed them. How the source made its calls: active means hit-call score of the fitted dose curve at least 0.9, where 1 is the maximum; inconclusive means response in the unintended direction; inactive means score below 0.9.
# Molecular target: Peroxisome proliferator-activated receptor gamma (Homo sapiens) (UniProt P37231)
# Sequence (P37231 whole entry, looked up): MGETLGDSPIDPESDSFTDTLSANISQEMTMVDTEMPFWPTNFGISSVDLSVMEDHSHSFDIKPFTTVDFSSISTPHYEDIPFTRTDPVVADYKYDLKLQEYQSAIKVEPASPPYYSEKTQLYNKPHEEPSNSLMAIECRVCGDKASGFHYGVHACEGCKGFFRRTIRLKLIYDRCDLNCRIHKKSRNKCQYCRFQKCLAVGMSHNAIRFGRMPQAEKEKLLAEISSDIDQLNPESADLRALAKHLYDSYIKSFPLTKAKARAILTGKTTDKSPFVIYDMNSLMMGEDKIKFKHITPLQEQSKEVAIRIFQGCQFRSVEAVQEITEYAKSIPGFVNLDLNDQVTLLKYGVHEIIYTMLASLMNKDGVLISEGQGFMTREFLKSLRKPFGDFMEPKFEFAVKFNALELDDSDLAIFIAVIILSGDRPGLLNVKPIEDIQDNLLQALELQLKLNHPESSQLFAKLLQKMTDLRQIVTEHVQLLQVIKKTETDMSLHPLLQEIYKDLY
# Assay: NVS_NR_hPPARg: NovaScreen (NVS) Nuclear Receptor Binding Assay for human Peroxisome Proliferator-activated Receptor gamma (PPARg) (AID 2283370)
# Method: NVS_NR_hPPARg is a biochemical, single-readout assay that uses extracted gene-proteins in a cell-free assay. Measurements were taken 2 hours after chemical dosing in a 384-well plate.NVS_NR_hPPARg is one of one assay component(s) measured or calculated from the NVS_NR_hPPARg assay. It is designed to make measurements of fluorescent polarization, a form of binding reporter, as detected with fluorescence polarization signals by Fluorescence Polarization technology.Data from the assay component NVS_NR_hPPARg was analyzed into 1 assay endpoint. This assay endpoint, NVS_NR_hPPARg, was analyzed in the positive analysis fitting direction relative to DMSO as the negative control and baseline of activity. Using a type of binding reporter, loss-of-signal activity can be used to understand changes in the binding as they relate to the gene PPARG. Furthermore, this assay endpoint can be referred to as a primary readout, because the performed assay has only produced 1 assay endpoint. To generalize the intended target to other relatable targets, this assay endpoint is annotated to the nuclear receptor intended target family, where the subfamily is non-steroidal.
# Binding assays used specific radioligands (tritiated, iodinated) with non-radioactive competitive displacement ligands in agonist or antagonist protocols (as indicated) and various reference compounds and inhibitors to titrate specific binding to receptors and transporters. Most enzyme assays (CYPs, kinases, phosphatases, proteases, HDACs) used recombinant protein and specific substrates (fluorescence mostly, some colorimetric and radioactive) and inhibitors, followed by a biochemical separation of substrate and product. All assays for the biochemical HTS were initially run in duplicate at a single concentration (10 uM for CYP450 assays and 25 uM for all others). […] Each assay was run with positive and negative controls, and concurrent controls on every plate. The follow-up (secondary) screen tested active chemical-pairs in concentration series, as well as a few additional assays not tested in the primary screen, some selected negative inactives, and several cases re-run in the concentration series for confirmatory purposes.
Structure (SMILES),outcome,AC50
CCc1cc(Cc2cc(CC)c(N)c(CC)c2)cc(CC)c1N,inactive,14.2 µM (active)
CCCCCCCCCCCCC[N+](C)(C)Cc1ccccc1,inactive,–
CCCCCCCC/C=C\CCCCCCCC(=O)OCC(O)CO (stereo not drawn),inactive,–
CC(C)(C)c1cc(Cc2cc(C(C)(C)C)c(O)c(C(C)(C)C)c2)cc(C(C)(C)C)c1O,inactive,–
CCCCCCCCCc1ccc(OCCO)cc1,inactive,–
COCCOCCC[Si](C)(O[Si](C)(C)C)O[Si](C)(C)C,inactive,–
CC(C)Nc1ccc(NC(C)C)c2c1C(=O)c1ccccc1C2=O,inactive,–
Cc1ccc([N+](=O)[O-])c(C)c1,inactive,–
CCOC(OCC)OCC,inactive,–
CCCCCCCCn1sc(Cl)c(Cl)c1=O,inactive,–
CCN=C1C=CC(=C(c2ccc(N(CC)CC)cc2)c2ccc(N(CC)CC)cc2)c2ccccc21,inactive,–
CC(=O)CCC(C)C,inactive,–
